Sampled rows, rich in hits. Any-hit rate of the full collection: about 12%.
BAZ2B inh – BAZ2B (human) inhibition. AlphaScreen BAZ2B-H3K14Ac peptide displacement. Q9UIF8. 360,000 compounds, 4.4% hits. Potency, µM (doses to about 114 µM), for inactives: at the top dose activity change, negative = inhibition, actives largely listed as inhibitors; also: % is scaled to controls: 0 for no effect and ±100 for the full control effect; nearly all actives have a fitted effect of over 60% in size
Target sequence (Q9UIF8 whole entry, looked up): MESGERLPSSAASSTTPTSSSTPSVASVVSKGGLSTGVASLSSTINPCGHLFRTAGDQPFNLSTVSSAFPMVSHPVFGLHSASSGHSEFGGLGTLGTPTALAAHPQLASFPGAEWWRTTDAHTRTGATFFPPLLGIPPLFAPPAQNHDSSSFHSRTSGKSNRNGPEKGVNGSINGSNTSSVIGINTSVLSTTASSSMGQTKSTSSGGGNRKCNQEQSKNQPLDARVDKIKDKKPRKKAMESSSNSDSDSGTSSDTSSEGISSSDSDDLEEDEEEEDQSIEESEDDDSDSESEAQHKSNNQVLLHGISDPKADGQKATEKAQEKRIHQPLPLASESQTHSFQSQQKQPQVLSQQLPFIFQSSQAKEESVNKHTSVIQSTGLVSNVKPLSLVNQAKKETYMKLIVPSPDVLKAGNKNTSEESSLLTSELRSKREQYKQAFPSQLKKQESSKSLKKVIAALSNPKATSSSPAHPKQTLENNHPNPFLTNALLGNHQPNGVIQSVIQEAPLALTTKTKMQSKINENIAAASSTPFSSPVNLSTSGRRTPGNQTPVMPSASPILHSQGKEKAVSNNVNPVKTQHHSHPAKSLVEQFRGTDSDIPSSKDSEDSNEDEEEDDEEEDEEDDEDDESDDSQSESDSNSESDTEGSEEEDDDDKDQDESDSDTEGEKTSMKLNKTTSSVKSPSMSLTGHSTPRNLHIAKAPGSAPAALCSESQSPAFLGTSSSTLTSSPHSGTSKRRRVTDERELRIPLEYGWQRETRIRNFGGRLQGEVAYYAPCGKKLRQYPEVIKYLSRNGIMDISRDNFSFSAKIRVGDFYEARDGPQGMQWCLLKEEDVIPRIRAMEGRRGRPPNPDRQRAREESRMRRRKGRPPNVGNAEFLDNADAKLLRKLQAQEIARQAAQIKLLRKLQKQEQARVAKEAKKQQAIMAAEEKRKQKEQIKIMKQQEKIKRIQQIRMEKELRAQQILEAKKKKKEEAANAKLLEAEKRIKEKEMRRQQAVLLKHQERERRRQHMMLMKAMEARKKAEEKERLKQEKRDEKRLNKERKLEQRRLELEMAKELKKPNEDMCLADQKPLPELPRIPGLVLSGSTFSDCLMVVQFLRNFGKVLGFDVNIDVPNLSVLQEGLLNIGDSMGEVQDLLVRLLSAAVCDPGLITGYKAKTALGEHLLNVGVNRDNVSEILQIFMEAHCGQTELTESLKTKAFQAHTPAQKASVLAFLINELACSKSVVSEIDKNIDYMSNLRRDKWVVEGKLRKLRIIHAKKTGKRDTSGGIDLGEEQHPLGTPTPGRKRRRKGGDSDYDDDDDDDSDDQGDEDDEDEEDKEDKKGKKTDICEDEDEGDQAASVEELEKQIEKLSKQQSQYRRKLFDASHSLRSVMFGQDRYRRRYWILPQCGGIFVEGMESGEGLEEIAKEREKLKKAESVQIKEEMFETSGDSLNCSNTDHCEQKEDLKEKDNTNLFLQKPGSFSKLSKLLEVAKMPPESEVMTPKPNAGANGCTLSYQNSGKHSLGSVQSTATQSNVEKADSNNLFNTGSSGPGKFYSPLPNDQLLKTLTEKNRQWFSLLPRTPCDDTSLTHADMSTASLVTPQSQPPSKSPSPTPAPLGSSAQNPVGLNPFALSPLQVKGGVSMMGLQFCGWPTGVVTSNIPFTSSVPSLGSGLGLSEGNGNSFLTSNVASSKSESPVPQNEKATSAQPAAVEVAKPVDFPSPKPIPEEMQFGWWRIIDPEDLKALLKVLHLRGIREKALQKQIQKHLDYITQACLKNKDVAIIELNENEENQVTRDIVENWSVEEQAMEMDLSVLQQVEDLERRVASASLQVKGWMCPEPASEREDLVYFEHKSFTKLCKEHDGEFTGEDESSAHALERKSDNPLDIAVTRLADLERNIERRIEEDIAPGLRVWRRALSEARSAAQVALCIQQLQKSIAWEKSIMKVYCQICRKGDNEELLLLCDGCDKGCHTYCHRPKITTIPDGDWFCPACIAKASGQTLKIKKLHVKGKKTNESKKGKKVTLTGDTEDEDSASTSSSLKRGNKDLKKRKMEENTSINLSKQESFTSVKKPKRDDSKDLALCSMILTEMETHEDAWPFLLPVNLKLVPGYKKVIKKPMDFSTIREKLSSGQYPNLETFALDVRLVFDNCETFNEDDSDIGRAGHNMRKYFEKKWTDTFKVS
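Protein-peptide AlphaScreen: BAZ2B 50 nM, b-H3K14Ac 50 nM, 1x PBS pH 7.4 + 0.01% Tween-20. Preincubation 30 min RT; cpd 30 min RT (top 110 uM); beads 20 min RT, light-protected.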
JMJD2A Tudor – blocks the human JMJD2A Tudor domain. O75164. AlphaScreen JMJD2A-Tudor / H3K4me3 peptide binding. Potency, µM (doses to about 114 µM), for inactives: top-dose activity change, negative = inhibition, hits mostly inhibitors. 390,000 compounds, 4.4% hits; also: % is scaled to controls: 0 for no effect and ±100 for the full control effect; nearly all actives have a fitted effect of over 50% in size
G9a inh – G9a (human) methyltransferase inhibition; Q96KQ7; G9a H3K9 monomethylation, AlphaScreen, 2 h; Potency, µM (series often up to 102 µM), without a hit: at the highest dose activity, negative = inhibition, most hits filed as inhibitors; 350,000 compounds, 8.8% hits; AID 504332; also: % is scaled to controls: 0 for no effect and ±100 for the full control effect; nearly all actives have a fitted effect of over 75% in size
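Quantitative HTS format: methyltransferase activity on a biotin-tagged H3K9 peptide is measured by AlphaScreen, using a rabbit anti-monomethyl-H3K9 antibody with streptavidin donor and anti-IgG acceptor beads. Final levels are 20 nM enzyme, 500 nM peptide, 20 uM SAM; 2 h RT.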
HP1b chromo inh – blocks HP1-beta chromodomain binding to methylated histone tails | 390,000 compounds, 0.56% hits | P83916 | AID 540317 | AlphaScreen HP1-beta / biotin-H3K9me3 peptide binding | Potency, µM (highest dose often 114 µM), without a hit: at the highest dose activity change, negative = inhibition, most hits filed as inhibitors; also: nearly all actives have a fitted effect of over 70% in size
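Compound inhibition of the preformed complex between 50 nM HP1-beta and 50 nM biotinylated H3K9me3 peptide was read by AlphaScreen. Buffer was PBS pH 7.4 with 0.01% Tween-20. Incubations ran 30 min at room temperature, with 10 ug/mL donor/acceptor beads.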
Sfp inh – blocks B. subtilis Sfp PPTase activity; 310,000 compounds, 3.5% hits; Potency, µM, without a hit: largest response in the series, negative = inhibition, actives largely listed as inhibitors; Q9F4F7; Biochemical Sfp PPTase activity, qHTS;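 also: the enzyme is Sfp with the accession as filed and its product quenches rhodamine fluorescence; 0% = enzyme reaction without inhibitor and -100% = no enzyme wells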
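Fluorescence-quenching assay: 15 nM Sfp-PPTase preincubated 15 min at room temperature with compound, then 5 uM rhodamine-CoA and 12.5 uM BHQ-2-labelled YbbR peptide added. Fluorescence (ex 525/em 598 nm) read at start and after 30 min; difference gives rate.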
The depositor's hits bear a star; ? = inconclusive; · = no result shown; [ ] = remark or other dose. Calls follow the shape of the dose curve; as a rule, active = well fitted curve in the direction sought with a large enough effect; inconclusive = small, poorly fitted or top-dose-only effect, or another doubt; inactive = no such curve, though single readings can be large; an effect the other way counts as inactive or inconclusive. Potency is read from the fitted curve at half-maximal effect.

SMILES | BAZ2B inh | JMJD2A Tudor | G9a inh | HP1b chromo inh | Sfp inh
O=C(Nc1ccccc1)Nc1ccc(Oc2ncnc3cc(Cl)ccc23)nc1 | -1% | -15% | 13%[59 µM] | 22% | 16%
Cc1ccc2c(c1)NC(=O)C(CC(=O)NCCN(C)C)O2 (centres undefined) | 0% | -15% | 45µM* | 49% | -21%
CC1=C(C(=O)Nc2ccc(C(=O)N3CCN(c4cccc(Cl)c4)CC3)cc2)SCCO1 | ? | ? | 45µM* | -7% | -5%
C=CCOc1cccc(C2/C(=C(/O)c3ccc(C)cc3)C(=O)C(=O)N2CCN2CCOCC2)c1 (centres undefined) | -8% | 1% | ? | 53% | 0%
Cc1cc(-c2csc(NC(=O)C3=COCCO3)n2)c(C)n1C | -3% | -22% | 50µM* | -10% | ·
CCC(C)(C)NC(=O)C(c1ccccc1Cl)N(C(=O)CCC(=O)Nc1cc(C)on1)C(C)(C)C (centres undefined) | -8% | 56µM* | -4%[59 µM] | 0% | 1%
O=C1/C(=C/C=C/c2ccco2)SC(=S)N1NS(=O)(=O)c1ccccc1 | 7.1µM* | 3.5µM* | 3.2µM* | 10µM* | 13µM*
COc1cc(OC)c(/C=N/n2c(C3CCCCC3)n[nH]c2=S)c(OC)c1 | -18% | 4µM* | 1.3µM* | 0% | -9%
CC1(C)CC(=O)C2=C(C1)N(Cc1ccco1)C(=O)C2(NC(=O)C1CCCCC1)C(F)(F)F (centres undefined) | -13% | -2% | -43%[12.7 µM] | 27% | 25µM*
O=S(=O)(NC(=S)NC1CCCCC1)c1ccccc1 | -36% | -18% | 25µM* | 19% | ?
CC(Sc1nnc(NC2CCCCC2)s1)C(=O)Nc1ccc2c(c1)C(=O)c1ccccc1C2=O (centres undefined) | -36% | ? | 3.5µM* | -17% | 6%
CCC1CCCCN1C(=O)CSc1nc(N)c(NC(=O)c2ccco2)c(=O)[nH]1 (centres undefined) | 7% | -5% | 17%[59 µM] | 37% | 1%
CCN(CC)C(=O)c1sc2c(c1C)c(=O)n(-c1ccc(Cl)c(Cl)c1)c(=O)n2Cc1cc(=O)n2c(C)cccc2n1 | 0% | ? | 1%[59 µM] | 43% | ·
c1cc(NC2CC2)nc(-c2ccoc2)n1 | · | · | 0%[0.501 µM] | · | 79µM*
Cc1cccc(Nc2nnc(SCC(=O)c3ccc(Br)s3)s2)c1C | -36% | -13% | 4.5µM* | 26% | 6%
N#Cc1ccc[n+](CC(=O)c2ccc(Cl)cc2)c1 | -31% | -17% | 79µM* | 36% | 11%
COc1cc(NC(=O)CSc2nnc3c(C)cc4cc(C)cc(C)c4n23)c(C(=O)O)cc1OC | -16% | -11% | · | 20% | -18%
Cc1cc2c(cc1S(=O)(=O)N1CCC(C)CC1)OCC(=O)N2 | ? | -30% | ? | -13% | ·
CCOc1cc(CNCc2cc(OC)cc(OC)c2)ccc1OC | ? | 1µM* | 40µM* | ? | -16%
Cc1ccc(Cl)c(OCC(=O)Nc2cccnc2)c1 | ? | -8% | 20% | 5% | 9%
O=C(NCC1(N2CCCCC2)CCCCC1)c1ccc(S(=O)(=O)N2CCCC2)cc1 | -9% | -9% | 27%[12.7 µM] | -3% | 9%
CC(C)(C)c1ccc(Oc2ccc(NC(=O)C3CC=CCC3C(=O)O)cc2)cc1 (centres undefined) | ? | -21% | ? | 36% | ?
Nc1nc2ccccc2n1Cc1ccc(Cl)c(Cl)c1 | -4% | -19% | · | 35% | -26%
CCOC(=O)c1ccc(NC(=S)N(CCCN2CCCCCC2)Cc2ccco2)cc1 | -39% | ? | ? | 13% | -23%
CNC(=S)N(CCc1c(C)[nH]c2ccccc12)Cc1cc(OC)c(OC)c(OC)c1 | 45µM* | ? | ? | -1% | -1%
SMILES | BAZ2B inh | JMJD2A Tudor | G9a inh | HP1b chromo inh | Sfp inh
CCN(C(=O)C1CCC(CNS(=O)(=O)c2cccc3nsnc23)CC1)c1ccccc1 (centres undefined) | ? | -29% | -2%[59 µM] | 0% | ·
COc1ccc(S(=O)(=O)N2CCOCC2)cc1NC(=O)CCNC(=O)c1ccc([N+](=O)[O-])cc1 | 9% | -15% | 3.5µM* | 23% | ·
CCN(Cc1ccccc1)c1nc2c(S(=O)(=O)c3ccccc3)nnn2c2ccc(Cl)cc12 | 9% | -3% | 11%[59 µM] | 16% | ·
O=S(=O)(NC(=S)NC1CCCCC1)c1cccs1 | -25% | -13% | 20µM* | 0% | ?
COc1cccc2oc(-c3ccco3)cc(=O)c12 | -2% | -8% | 5.6µM* | 41% | 3%
COc1ccc(Nc2cc(C(=O)NCc3ccccn3)c3ccccc3n2)c(OC)c1 | ? | · | -34% | · | 2%
Cc1ccc(-c2c(=O)n(O)c3ccccc3[n+]2[O-])cc1 | -20% | ? | 50µM* | -10% | 11%
CSc1nc2nc3c(cc2c(=O)n1-c1ccc(C)cc1)COC(C)(C)C3 | -1% | -17% | ? | 23% | -6%
CCC1(c2ccccc2)NC(=O)N(CC(=O)N(C)Cc2c(F)cccc2Cl)C1=O (centres undefined) | -15% | -5% | 45µM* | 29% | 6%
O=C(Nc1nc(-c2cccs2)cs1)c1cccc(S(=O)(=O)N2CCCCC2)c1 | ? | -29% | 13µM* | 23% | 19%
CCn1cc2c(c1-c1cccc(C)c1)c(=O)n(C)c(=O)n2C | · | -16% | ? | -14% | -11%
COc1cc(NC(=S)N2CCN(C(=O)C3CCCO3)CC2)c(OC)cc1Cl (centres undefined) | 6% | -7% | 8%[59 µM] | 43% | 9%
CCc1cc2c(=O)[nH]c(-c3ccccn3)nc2s1 | 28µM* | 25µM* | 26%[59 µM] | 36% | -31%
COc1ccccc1-n1nnnc1SCC(=O)NC1CCCC1 | -3% | 6% | 8%[12.7 µM] | 57% | 23%
O=C(Nc1nc2nc(-c3ccccc3)cc(=O)n2[nH]1)c1ccc(F)cc1 | 79µM* | -10% | 15%[12.7 µM] | 30% | ·
O=C(CSc1nnc(Cc2ccccc2)c(=O)[nH]1)Nc1ccccc1 | -5% | -6% | -1% | 20% | ·
O=C1c2ccccc2C(=O)c2cc(S(=O)(=O)Nc3ccccc3)ccc21 | 11µM* | ? | ? | ? | -25%
Cc1ccc(S(=O)(=O)N2CCN(C(=O)c3sccc3C)CC2)cc1 | ? | -4% | ? | 19% | ·
Brc1ccccc1/C=N/Nc1ccc2ccccc2n1 | -10% | -24% | -14%[59 µM] | 26% | 40µM*
O=C(COc1ccccc1)NNC(=S)NC(=O)c1ccc(Cl)cc1Cl | -2% | -22% | 1.4µM* | 0% | 50µM*
CC(C)=N/N=c1\scc(C)n1Cc1ccco1 | -39% | -30% | -49% | -6% | 12%
CC(C)(C)n1nc2c(c1NC(=O)c1c(F)cccc1F)CS(=O)(=O)C2 | -4% | 3% | 1% | 16% | 10%
O=C(NCc1cccnc1)C(=O)Nc1ccc([N+](=O)[O-])cc1 | -18% | -5% | 1% | 34% | 24%
CN(C(=O)CSc1n[nH]c(=O)[nH]c1=O)c1ccccc1 | · | -12% | · | 33% | ·
O=C(N/N=C/c1ccncc1)c1ccccc1 | 6% | 3% | 5%[0.501 µM] | 9% | 20%
O=C(O)Cc1ccc(C(=O)c2ccc(Cl)cc2Cl)s1 | 166% | 118% | 9% | 135% | 3%

Screening results: PubChem BioAssay, National Center for Advancing Translational Sciences (NCATS)
